High-throughput results as filed in PubChem.
BRCA1 expr act: BRCA1 expression activation | 380,000 tested, 1.1% active | Potency, µM (top dose mostly 46.1 µM), for the others: top-dose activation, actives largely listed as activators | AID 624202 | MCF7-BRCA1-FFLuc reporter, luminescence, 48 h; response scale: scaled: vehicle 0%, 10 µM genistein 100%; note: nearly all actives have a fitted effect of over 80% in size
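Using MCF7 cells harboring a BRCA1 firefly luciferase reporter, plated 2 h before compound pinning, the screen measured luminescence after 48 h incubation. Responses were normalized to DMSO and 10 microM genistein, then fitted for concentration-effect.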
GLP-1R agonist: activates the human GLP-1 receptor | HEK293 GLP-1R CRE-luciferase, luminescence, 4-6 h; cells express a hypersensitive GLP-1R form | 380,000 tested, 0.007% active | Potency, µM (highest dose often 45.6 µM), for inactives: at the highest dose activation, usual class: activators | P43220 | AID 624172; note: % of control where 0% means no effect
Target sequence (P43220 whole entry, looked up): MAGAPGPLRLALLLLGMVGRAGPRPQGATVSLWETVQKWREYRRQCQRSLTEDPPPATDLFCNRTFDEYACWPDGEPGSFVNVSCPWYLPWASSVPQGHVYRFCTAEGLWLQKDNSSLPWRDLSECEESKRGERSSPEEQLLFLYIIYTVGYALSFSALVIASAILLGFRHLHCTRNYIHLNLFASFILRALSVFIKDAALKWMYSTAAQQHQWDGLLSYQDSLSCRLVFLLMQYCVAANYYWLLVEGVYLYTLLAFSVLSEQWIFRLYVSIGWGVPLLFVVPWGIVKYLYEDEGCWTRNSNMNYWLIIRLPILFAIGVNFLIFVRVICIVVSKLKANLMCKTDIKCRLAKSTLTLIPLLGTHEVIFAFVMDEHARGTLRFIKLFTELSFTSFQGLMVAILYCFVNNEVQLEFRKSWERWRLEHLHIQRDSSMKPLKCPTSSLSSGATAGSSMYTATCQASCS
HEK293 tox: cytotoxic in the GLP-1 receptor inverse agonist counter-screen. AID 624418. Potency, µM (highest dose often 38.3 µM), without a hit: at the top dose activity change, negative = inhibition, most hits filed as inhibitors. 410,000 tested, 0.13% active. HEK293 cAMP-luciferase reporter cells, luminescence, 24 h;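 note: loss of luciferase light is scored as toxicity; % is set by controls: 0 for no effect and ±100 for the full control effect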
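To flag toxic compounds, the library was rerun on cells for 24 hr at 37 deg C and 5% CO2. Viability-linked luminescence was captured 12 min after adding luciferase detection reagent.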
Integrin act MD: activators of alpha7 integrin expression for muscular dystrophy | Potency, µM (top dose mostly 38.3 µM), inactives show top-dose activation, hits mostly activators | 350,000 tested, 0.064% active | AID 624291 | alpha7betagal myoblasts, beta-gal FDG fluorescence, 48 h;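 note: 100% = response of the positive control SU9516; nearly all actives have a fitted effect of over 60% in size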
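Alpha7betagal+/- myoblasts (passage 13) were plated 16-24 hr, then exposed to compounds (1:260 dilution of DMSO stock) for 48 hours at 37C. After MPER lysis, β-galactosidase reporter activity was read as FDG fluorescence (ex 480/em 540) after 30 minutes.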
GLP1R inv ag: inverse agonists of human GLP-1 receptor | HEK293 GLP-1R CRE-luciferase, luminescence, 24 h; GLP-1R form is constitutively active | Potency, µM (top dose mostly 38.3 µM), inactives show top-dose activity change, negative = inhibition, most hits filed as inhibitors | P43220 | 410,000 tested, 1.6% active; note: % is set by controls: 0 for no effect and ±100 for the full control effect; nearly all actives have a fitted effect of over 55% in size
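GLP-1R inverse agonism mode: basal reporter luminescence in engineered HEK293 cells measured after one day of compound exposure at 37 deg C, with a 12 min room-temperature detection step.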
* hit, by the source's call; ? = inconclusive; nt = no result shown; [ ] = dose if it differs, or a comment. In the library only some 2.7% were active in any assay of this set; here they are far more common. Calls come from the whole dose curve; as a rule, active = well fitted curve in the direction sought with a large enough effect; inconclusive = small, poorly fitted or top-dose-only effect, or another doubt; inactive = no such curve, though single readings can be large; an effect the other way counts as inactive or inconclusive. Potency is the fitted concentration of half-maximal effect.

SMILES | BRCA1 expr act | GLP-1R agonist | HEK293 tox | Integrin act MD | GLP1R inv ag
Cc1cc(N2CCOCC2)nc2ccc(Cl)cc12 | 7.94µM* | 11.2% | 33.8% | 0.0% | 45.3%
O=S1(=O)c2ccc(Br)cc2OC(COCc2ccccc2)CN1Cc1ccccc1 (stereo not given) | -15.7% | 10.6% | -6.2% | -1.2% | 10µM*
CCCCNC(=O)C1C(c2ccccc2)=Nc2ccccc2N1C(=O)c1ccc(C(F)(F)F)cc1 (stereo not given) | nt | nt | -9.8% | nt | ?
CN(C)/C=C1\N=C(c2ccc3c(c2)OCO3)OC1=O | 7.94µM* | -12.4% | -4.9% | 4.5% | 9.8%
Cc1csc(NC(=O)Cc2c(F)cccc2Cl)n1 | 4.47µM* | 16.1% | -2.4% | 22.7% | -17.6%
c1ccc(Sc2ncnc3c2oc2ccccc23)nc1 | 11.2µM* | 5.1% | -19.3% | -38.9% | -26.0%
O=C(NCCc1ccccc1)c1ccc([N+](=O)[O-])cc1 | 34.6% | -29.3% | -15.4% | 21.9% | ?
CCc1ccc(C(C)NC(=S)NCc2ccc(F)cc2)cc1 (stereo not given) | -17.5% | 8.3% | ? | -40.1% | ?
CCCC(=O)Nc1nnc(SCc2cc(=O)n3ccccc3n2)s1 | nt | nt | 5.9% | nt | 0.1%
CCOC(=O)C1=C(CNCc2ccc(Cl)cc2)NC(=O)NC1c1ccccc1 (stereo not given) | -17.4% | 0.0% | 0.7% | nt | ?
COc1ccc(N2CCN(C(=O)CCS(=O)(=O)c3cc4c(cc3Cl)NC(=O)CO4)CC2)cc1 | -10.2% | 10.7% | -5.5% | nt | -0.9%
NC1(C(=O)O)CSSC1 | -92.6% | -0.3% | 11.2µM* | -47.6% | ?
CCC(CC)C(=O)N1N=C(c2ccc(NS(C)(=O)=O)cc2)CC1c1ccc(C)cc1 (stereo not given) | -44.6% | 15.4% | -26.6% | 7.9% | 8.91µM*
Cc1cc(C(=O)NCCc2ccccc2)ccc1[N+](=O)[O-] | 6.31µM* | -7.5% | -8.1% | -9.5% | 0.0%
O=C(CC(c1ccccc1)c1ccccc1O)NCc1ccccc1Cl (stereo not given) | -58.9% | -10.2% | -15.3% | 5.2% | 10µM*
COc1ccc(C(=O)Nc2cc(C(C)C)c(O)c(S(=O)(=O)c3ccc(OC)cc3)c2C)cc1 | 5.62µM* | 2.7% | -3.3% | nt | ?
Cc1ccc(C)c(C(=O)Cn2ncc(Cl)c(Cl)c2=O)c1 | -93.0% | -28.8% | 10µM* | -45.0% | 0.0%
c1ccc(Nc2nc(NCc3ccco3)c3ccccc3n2)cc1 | -61.3% | -9.2% | ? | -41.1% | 2.24µM*
CC(C)n1c(=O)c2oc3ccccc3c2n(CC(=O)Nc2ccccc2Cl)c1=O | nt | nt | -9.4% | nt | 2.4%
Cc1ccc(C(=O)N/N=C\c2ccccc2[N+](=O)[O-])cn1 | 4.47µM* | 3.1% | -0.5% | -19.1% | 13.5%
CC(=O)NC(Cc1c(F)c(F)c(F)c(F)c1F)C(=O)NCC(N)C(=O)c1ccccc1 (stereo not given) | -51.8% | nt | nt | nt | nt
O=C(OCC(=O)N1CCCC1)c1c(Cl)cccc1Cl | -28.7% | 1.3% | -2.9% | 11.8% | 5.7%
O=C(NCc1ccccc1Cl)c1ccc(NC(=O)c2nsc3ccccc23)cc1 | nt | nt | 2.3% | nt | -28.6%
CC(=O)c1sc(NC(=O)c2c(F)cccc2F)nc1-c1ccccc1 | 23.1% | 15.0% | 2.3% | 22.8% | -2.9%
COc1cc(/C=N/NC(=S)NC2CC3CC2C2C=CCC32)ccc1O (stereo not given) | -74.0% | ? | 4.47µM* | -35.2% | ?
SMILES | BRCA1 expr act | GLP-1R agonist | HEK293 tox | Integrin act MD | GLP1R inv ag
Cc1ccc2c(c1)NC(=O)CC(c1ccccc1)=N2 | 10µM* | 10.0% | ? | 8.8% | -32.9%
c1ccc2c(c1)CCN(c1nc(CN3CCOCC3)nc3sc4c(c13)CCCC4)C2 | -45.9% | 21.0% | 4.1% | -23.8% | 8.91µM*
Cc1cc(F)ccc1S(=O)(=O)Nc1nc2ccccc2nc1Cl | -41.4% | 2.1% | -20.3% | -25.1% | ?
CCc1ccccc1NC(=O)CC(C)n1nc(C)cc1C (stereo not given) | nt | nt | -0.5% | nt | 4.3%
COc1ccc(CNC(=S)NCc2ccc(OC)cc2)cc1 | 5.4% | -4.3% | -10.7% | -22.5% | -6.2%
CC1CCc2nc3ncn(Cc4ccc(Cl)cc4)c(=O)c3cc2C1 (stereo not given) | nt | nt | -5.0% | nt | 5.6%
